Results published in ChEMBL document CHEMBL1157539, “Thousands of chemical starting points for antimalarial lead identification” (Nature, 2010).

Test system: Plasmodium falciparum
Assay: GSK_TCMDC: Inhibition of Plasmodium falciparum 3D7 in whole red blood cells, using parasite LDH activity as an index of growth. Test compounds present at 2uM
Type: functional

Point of comparison: `NC(=O)C1CCN(Cc2ccc(-c3ccc(-c4nc5cc(F)ccc5[nH]4)cc3)cc2)CC1.O=C(O)C(F)(F)F`, Inhibition 100%. Against it:
- CN(C)CCNc1cc(-c2ccc3ccccc3c2)nc2ccccc12 — the same, 100%
- O=C(NCCCCN1CC=C(c2ccc3c(c2OCc2ccccc2)CCCC3)CC1)c1ccc(-c2ccc(C(F)(F)F)cc2)cc1 — lower, 97%
- CN1CCN(CCCN(Cc2ccc(-c3ccc(CNCCc4ccccc4)cc3)cc2)C(=O)c2cccs2)CC1.O=C(O)C(F)(F)F — lower, 98%
- N#Cc1ccc(-c2ccc(C(=O)NCCCCN3CCC(c4ccc5c(c4OCC(N)=O)CCCC5)CC3)nc2)cc1 — the same, 100%
- Cc1cc(N[C@@H](Cc2ccccc2)C(=O)NCCOc2ccccc2)nc(NCCc2ccccc2)n1.O=C(O)C(F)(F)F — the same, 100%
- CCc1ccc(-n2cc(C(=O)c3cc(Br)ccc3O)cc(C#N)c2=O)cc1 — lower, 97%
- CC(C)(CNCc1cccc(Oc2ccccc2)c1)c1nc(-c2ccnc(N)n2)c(-c2ccc(Cl)c(O)c2)[nH]1.Cl — lower, 97%
- CC(C)n1ncc2c(C(=O)N3CCCCCC3)cc(-c3ccccc3)nc21 — lower, 97%
- COc1ccc(CCNCCCCCCNCCc2ccc(OC)c(OC)c2Cl)c(Cl)c1OC.Cl — lower, 96%
- CC(=O)Nc1ccc(CN(C)C2CCN(c3cc(NC(=O)c4cccc(C)c4)ccn3)CC2)cc1.O=C(O)C(F)(F)F — lower, 94%
- OC1=C2C(=Nc3ccccc3SC2c2ccccc2)c2ccccc21 (stereo not given) — lower, 86%
- Fc1cccc(COc2ccc(-n3ccc4c(NCCCn5ccnc5)ncnc43)cc2Cl)n1 — lower, 87%
- Cc1cccc2nc(-c3ccc(-c4ccc(CN5CCC(C(N)=O)CC5)cc4)cc3)[nH]c12.O=C(O)C(F)(F)F — lower, 91%
- COc1ccc(NC(=O)/C=C/c2ccc(-c3ccccc3)cc2)cc1N1CCN(C)CC1.O=C(O)C(=O)O — lower, 90%
- Cc1cccc2nc(-c3ccc(-c4cccc(NC(=O)Nc5ccsc5)c4)cc3)[nH]c12 — the same, 100%
- O=C(C=Cc1ccc(F)cc1)N1CCN(S(=O)(=O)c2ccc(Cl)cc2)CC1 — lower, 91%
- CC(=O)c1ccc(-c2cccc3c(CC(=O)Nc4ccc5nccc(N6CCN(C)CC6)c5c4)cccc23)cc1 — the same, 100%
- CN1CCN(c2nsc3ccc(-c4ccc(OCCN5CCCC5)cc4)cc23)CC1.O=C(O)C(F)(F)F — the same, 100%
- Cc1cc(C)c(NC(=O)NC2CCN(CCCCCNC(=O)/C=C/c3ccc(Cl)c(Cl)c3)C2)c(C)c1 (stereo not given) — lower, 99%
- CC(CN(C)C)Oc1ccc2nc(-c3cccc(OCc4ccccc4)c3)[nH]c2c1C#N (stereo not given) — the same, 100%
- O=C(NCCNc1ccnc(Nc2ccc(F)cc2)n1)c1cc2ccccc2s1 — lower, 99%
- CCNc1cc(C(=O)N[C@@H](Cc2ccccc2)[C@H](O)CNCCCc2ccc(OC)cc2)cc(N2CCCC2=O)c1.O=C(O)C(F)(F)F — lower, 99%
- COc1ccc2nc(N3CCNCC3)nc(NCCCc3ccccc3)c2c1.Cl — the same, 100%
- Cl.O=C(/C=C/c1cccc(Cl)c1)Nc1ccc2nc(CN3CCCC3)ccc2c1 — lower, 99%
- Nc1nc(N)c2c(ccc3c2ccn3CC2CC2)n1 — lower, 96%
- CN1CCN(Cc2ccc(-c3cccc(-c4nc5ccccc5[nH]4)c3)cc2)CC1.O=C(O)C(F)(F)F — lower, 93%
- CN(Cc1ccccc1)C(=O)c1nn(CCCN2CCC(N3CCCC3)CC2)cc1-c1ccc(Cl)c(Cl)c1 — the same, 100%
- NC1CCN(c2nc(NCCc3ccc(O)cc3)nc(NCc3ccccc3-c3ccc(C(F)(F)F)cc3)n2)CC1.O=C(O)C(F)(F)F — the same, 100%
- CCOC(=O)c1c(CSc2ccccc2)oc2cc(CN(C)C)c(O)c(Cl)c12 — lower, 99%
- COc1ccc(C(=O)N2CCC3(CC2)C(=O)N(CC(=O)NC2CCCCC2)CN3c2ccccc2)c(OC)c1 — the same, 100%
- CN(C)CCN1CCN(Cc2ccc(-c3cccc(-c4nc5ccccc5[nH]4)c3)cc2)CC1.O=C(O)C(F)(F)F — the same, 100%
- O=C(O)C(F)(F)F.c1cc(CNCCc2ccncc2)cc(-c2ccc(-c3nc4ccccc4[nH]3)cc2)c1 — lower, 99%
- CO/C(=C\C=C\c1cc2cc(Cl)ccc2[nH]1)C(=O)NCCCN1CCN(c2cc(Cl)ccc2OC)CC1 — lower, 97%
- Cc1[nH]c(C)c(-c2ccc(-c3ccc(OCC(F)(F)F)cc3)nc2)c(=O)c1Cl — lower, 94%
- CCc1ccccc1N1CCN(CCCCNC(=O)c2ccc(NC(=O)c3ccc(Cl)cc3)cc2)CC1 — lower, 96%
- O=C(O)C(F)(F)F.c1cc(OCCN2CCCC2)ccc1CNC1CCN(CC2CCCCC2)CC1 — the same, 100%
- CN1C(=CC(=O)NC(=O)c2ccccc2)C(C)(C)c2ccccc21 — lower, 93%
- O=C(O)C(F)(F)F.Oc1ccc(CCCNc2nc(NCc3cccc4ccccc34)nc(NC3CCNCC3)n2)cc1 — lower, 91%
- O=C(Nc1ccc(Cl)cc1)c1ccc(CN2CCCN(Cc3cccc(F)c3)CC2)cc1.O=C(O)C(F)(F)F — lower, 91%
